Bioassay records as filed in PubChem.
PME-1 primary: PME-1 (human) inhibition; recombinant PME-1, FP-Rh probe fluorescence polarization; AID 2130; actives 0.53% (n = 320,000); inhibition, % at 5.9 µM; Q9Y570;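 active = inhibition above the campaign mean of all compounds plus 3 SD, cut at about 26% in these data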;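 note: competitive labeling of PME-1 active site by serine hydrolase directed probe; inhibitors block probe labeling so polarization falls and inhibition rises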
PAFAH2 inh: inhibitors of human PAFAH2; Q99487; recombinant PAFAH2, FP-rhodamine activity probe, fluorescence polarization; actives 0.99% (n = 340,000); AID 492956; inhibition, % at 3.39 µM;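 active = inhibition above the mean over all tested compounds plus 3 SD, cut at about 30% in these data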;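 note: inhibitors block probe labeling of enzyme so polarization drops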
pPAFAH FP inh: pPAFAH (human) enzyme inhibition. Q13093. recombinant pPAFAH, FP-rhodamine probe fluorescence polarization. inhibition, % at 3.39 µM. actives 1.5% (n = 330,000). AID 463082;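 active = inhibition above the mean inhibition across the screen plus 3 SD, cut at about 25% in these data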;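 note: inhibitors block binding of the rhodamine activity-based probe so polarization drops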
Target sequence (Q13093 whole entry, looked up): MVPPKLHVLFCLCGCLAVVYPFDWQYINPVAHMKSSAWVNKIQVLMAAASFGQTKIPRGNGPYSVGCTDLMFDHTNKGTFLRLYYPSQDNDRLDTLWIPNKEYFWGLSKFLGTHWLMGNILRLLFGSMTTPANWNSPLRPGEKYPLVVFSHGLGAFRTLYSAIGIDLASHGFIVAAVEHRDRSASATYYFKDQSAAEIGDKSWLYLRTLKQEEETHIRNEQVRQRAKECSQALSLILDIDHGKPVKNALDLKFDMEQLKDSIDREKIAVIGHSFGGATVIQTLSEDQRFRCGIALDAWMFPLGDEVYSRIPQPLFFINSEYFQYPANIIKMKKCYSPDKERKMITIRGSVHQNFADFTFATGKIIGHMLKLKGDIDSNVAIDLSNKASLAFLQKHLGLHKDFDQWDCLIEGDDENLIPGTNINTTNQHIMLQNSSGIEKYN
PAFAH1B3 FP inh: PAFAH1B3 (human) inhibition; actives 0.28% (n = 340,000); inhibition, % at 3.39 µM; recombinant PAFAH1B3, FP-rhodamine probe, fluorescence polarization; Q15102;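 active = inhibition above the screen-wide average of all tested compounds plus 3 SD, cut at about 25% in these data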
PAFAH1B2 inh: PAFAH1B2 (human) inhibition | P68402 | recombinant PAFAH1B2, FP-rhodamine activity probe, fluorescence polarization | inhibition, % at 3.39 µM | actives 1.2% (n = 340,000) | AID 492953;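 active = inhibition above the mean of all tested compounds plus 3 SD, cut at about 24% in these data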
Fam108B inh: counter-screen for RBBP9 inhibitors: inhibitors of mouse Fam108B | AID 1947 | inhibition, % at 9.51 µM | actives 0.33% (n = 300,000) | recombinant Fam108B, FP-Rh probe fluorescence polarization;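 active = inhibition above the screen mean inhibition plus 3 SD, computed separately per campaign, cut at about 18% in these data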;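 note: inhibitors lower polarization as less probe binds the enzyme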
Hits are given with their value; i = inactive; nt = no result given. Hits are enriched below; roughly 2.9% of the tested compounds scored in any of these assays.

SMILES	PME-1 primary	PAFAH2 inh	pPAFAH FP inh	PAFAH1B3 FP inh	PAFAH1B2 inh	Fam108B inh
Nc1ccc(C(=O)N/N=C/c2cn(Cc3ccc(F)cc3)c3ccccc23)cc1	nt	i	nt	i	i	nt
N#Cc1ccc(OCC(=O)OCCCOC(=O)COc2ccc(C#N)cc2)cc1	i	i	32	i	i	i
Cc1ccc2nc3c(cc(C(=O)NCCN4CCOCC4)c(=N)n3CCCN3CCOCC3)c(=O)n2c1	i	i	i	i	i	i
COC(=O)C1=C(Nc2ccccc2NS(=O)(=O)c2ccc(C(F)(F)F)cc2Cl)CSC1	i	i	i	i	28	i
N#C/C(=C\c1cc2c(cc1Br)OCO2)c1ccc(C(=O)O)cc1	i	i	i	i	33	i
O=S(=O)(Nc1ccc(Br)cc1)c1cccc(NS(=O)(=O)c2cccs2)c1	nt	43	nt	i	75	nt
Cc1cc(C)cc(NC(=O)C2C3C=CC(O3)C2C(=O)O)c1 (stereo not drawn)	i	i	i	i	i	i
CCN1CCN(c2ccc(NC(=O)c3cc4ccccc4cc3OC)cc2C)CC1	i	i	i	i	i	nt
Cc1ccc(C)c(SCC(=O)Nc2nnc(-c3ccccc3)o2)c1	i	i	i	i	i	i
COC(=O)Cc1cn(-c2ncc(C(F)(F)F)cc2Cl)c2ccccc12	i	i	i	i	i	i
COc1cccc(Nc2nnc(Cc3cccnc3)c3ccccc23)c1	i	i	i	i	i	i
O=C(COc1cc(O)c2c(=O)cc(-c3ccccc3)oc2c1)c1cccc([N+](=O)[O-])c1	i	i	i	i	25	i
CC(C)CC(=O)O/N=C1\C(=O)N(Cc2ccc(Cl)cc2)c2ccc([N+](=O)[O-])cc21	35	nt	35	nt	nt	43
COC(=O)c1sc(N2CCCCC2)c(C#N)c1N	i	i	i	i	i	i
O=C(COC(=O)CCS(=O)(=O)c1ccc(Cl)cc1)NC1CCCCC1	i	i	i	i	i	i
Cc1ccc(N2C(=O)c3ccccc3NC2C(C)Cc2ccc3c(c2)OCO3)cc1 (stereo not drawn)	i	i	i	i	i	i
O=C(Cn1cc(SCc2ccc(Cl)cc2)c2ccccc21)N1CCOCC1	i	i	i	i	25	i
Cc1ccc(S(=O)(=O)Nc2ccc(Nc3ccccc3)cc2)cc1	i	i	29	i	i	i
CC(C)c1cc(C(=O)N2CCCC(Nc3ccc(F)cc3)C2)n[nH]1 (stereo not drawn)	i	i	i	i	24	i
CC(C)NC(=O)NC(=O)COC(=O)/C=C/c1ccc2c(c1)OCO2	i	i	i	i	i	i
O=C(NCCc1ccc(Cl)cc1)C1CCC(=O)N1Cc1ccc(F)cc1 (stereo not drawn)	i	i	i	i	28	i
Cc1ccc(N2C(=O)C3CCC(C)(C2=O)C3(C)C)cc1 (stereo not drawn)	i	i	i	i	i	i
N#C/C(=C\c1ccc(O)c(O)c1)C(=O)NCCc1ccccc1	i	36	27	i	64	i
O=C(NNC(=S)Nc1ccc(Cl)cc1Cl)c1ccncc1	i	i	i	i	i	i
CC1(C)CC(=O)C(C=Nc2ccc(O)c(N=CC3=C(O)CC(C)(C)CC3=O)c2)=C(O)C1	i	55	33	i	i	i
SMILES	PME-1 primary	PAFAH2 inh	pPAFAH FP inh	PAFAH1B3 FP inh	PAFAH1B2 inh	Fam108B inh
COc1ccc(C(NC(=O)CC(C)C)c2c(O)ccc3ccccc23)cc1 (stereo not drawn)	i	i	i	i	i	i
CC(C)CNC(=O)COC(=O)c1cc(Cl)cc(Cl)c1N	i	i	i	i	i	i
CCCc1cc(=O)n(-c2nc3ccccc3s2)[nH]1	i	i	i	i	i	i
Cc1ccsc1C(=O)OCC(=O)Nc1nnc(-c2ccccc2)o1	i	i	i	i	i	i
CC(=O)NC(c1ccc(C)cc1)c1cc([N+](=O)[O-])c2cccnc2c1O (stereo not drawn)	i	i	28	i	i	i
COC(=O)[C@]1(C)N[C@H](c2ccc(-c3ccc(Cl)c(Cl)c3)c(OC)c2)[C@@H]2C(=O)N(C)C(=O)[C@@H]21	i	i	30	i	i	i
C[C@H](NC(=O)c1ccc2ccccc2c1)C(=O)N1CCC2(CC1)NCCc1[nH]cnc12	i	i	i	i	i	i
COc1ccc(-c2cc(-c3cc(OC)ccc3O)[nH]n2)cc1	66	i	i	i	i	i
O=C(COC(=O)Cc1ccccc1F)Nc1ccccc1[N+](=O)[O-]	i	i	i	i	i	nt
O=C(NCCC1=CCCCC1)C1CCN(S(=O)(=O)c2cccs2)CC1	28	i	i	i	i	i
Cn1ccc(C(=O)OCC(=O)Nc2cccc3ccccc23)n1	i	50	i	i	i	i
O=C(NCc1cccnc1)/C(=C\c1ccc(-c2cccc(Cl)c2)o1)S(=O)(=O)c1ccccc1	i	i	26	i	i	i
O=C(N=Nc1c(O)[nH]c2ccccc12)c1cccs1	28	i	i	i	i	i
COc1ccc(NC(=O)CN(C)S(=O)(=O)c2ccc3c(c2)NC(=O)CS3)cc1	i	i	i	i	i	i
Cc1ccc(N(CC(=O)NCc2ccccc2Cl)S(=O)(=O)c2cccs2)cc1	i	i	i	i	i	i
NNC(=O)c1nn(-c2ccc(Cl)cc2)cc1O	i	i	34	i	i	i
CCOc1ccccc1C(=O)Nc1ccc2nc3n(c(=O)c2c1)CCCCC3	i	i	i	i	i	i
Cc1ccc(NC(=O)COC(=O)c2oc3ccccc3c2C)cc1S(=O)(=O)N1CCOCC1	nt	i	nt	i	i	nt
Cc1ccc(S(=O)(=O)Oc2ccc(/C=N/NC(=O)c3nn(C)cc3[N+](=O)[O-])cc2)cc1	i	i	i	i	28	i
CC(=O)Oc1ccc(N(C(C)=O)S(=O)(=O)c2cccs2)cc1	i	i	i	i	i	i
C=CCn1c(SCc2cc([N+](=O)[O-])cc3c2OCOC3)nc2cc(C(=O)O)ccc2c1=O	i	i	i	i	i	i
Cc1nc(C)c(C(=O)Nc2nc3c(C)cccc3s2)o1	i	i	30	i	i	i
COCc1nnc(NC(=O)CCS(=O)(=O)c2ccccc2)s1	i	i	i	i	i	i
Cc1cccnc1NC(=O)c1cccc(S(=O)(=O)N2CCCc3ccccc32)c1	i	i	i	i	29	i
